We go through six compounds from PubChem BioAssay (EPA / NIEHS).

Structures are written as SMILES. Activity calls are given as the source filed them. Rule for the calls: active = hit-call score of the fitted dose curve at least 0.9, where 1 is the maximum; inactive = score below 0.9.

Experiment [1] addresses Bile acid receptor (Homo sapiens) (UniProt Q96RI1). As to the kind of experiment: ATG_IR1_CIS: Attagene CIS-FACTORIAL HepG2 Assay for human Nuclear Receptor Subfamily 1 Group H Member 4 (NR1H4), IR1 submotif (AID 2282946). Conditions: IR1 reporter transcription, actives raise or lower the signal. The procedure, abridged: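 Readout: reporter transcript levels by RT-PCR with fluorescent capillary electrophoresis, from HepG2 cells transiently transfected with multiplexed cis-regulated reporters and dosed 24 h. Gain- or loss-of-signal fitted versus DMSO negative control.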

The nature of experiment [2]: ATG_GRE_CIS: Attagene CIS-FACTORIAL HepG2 Assay for human Glucocorticoid Response Elements (GRE) (AID 2282947). Conditions: HepG2 GRE cis-reporter, Attagene multiplex mRNA; actives raise or lower the signal. The procedure, abridged: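 Cells (HepG2) bearing transfected cis-promoter reporter transcription units were treated with chemical for 24 hours. Reporter mRNA was measured via RT-PCR with capillary electrophoresis, and activity was fitted in both directions relative to DMSO.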

The nature of experiment [3]: ATG_ISRE_CIS: Attagene CIS-FACTORIAL HepG2 Assay for human Interferon Regulatory Factor 1 (IRF1) binding to an Interferon-Stimulated Response Element (ISRE) (AID 2282948). The conditions noted are these: HepG2 ISRE cis-reporter (Attagene), mRNA transcription readout; actives raise or lower the signal. The procedure, abridged: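 Multiplexed mRNA reporter readout in human liver HepG2 cells: cis-element-driven reporters transfected, compound added for 24 h, transcripts amplified, fluorescently labelled and sized by capillary electrophoresis; curve fitting bidirectional against DMSO.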

Experiment [4] in a line: ATG_M_32_CIS: Attagene CIS-FACTORIAL HepG2 Assay for M32 Transcription Factor (Internal Marker) (AID 2282949).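 Note: background control marker of the multiplexed CIS panel rather than a real target.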 Conditions: HepG2 Attagene cis-factorial M32 reporter, mRNA; actives raise or lower the signal. The procedure, abridged: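 HepG2 human liver cells transiently transfected with cis-promoter-driven multiple reporter transcription units, dosed 24 h. Reporter mRNA quantified by RT-PCR, FAM-labelled primer extension, HpaI digest and capillary electrophoresis; bidirectional fit versus DMSO baseline.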

The nature of experiment [5]: ATG_M_06_CIS: Attagene CIS-FACTORIAL HepG2 Assay for M06 Transcription Factor (Internal Marker) (AID 2282950). The conditions noted are these: HepG2 Attagene CIS-FACTORIAL M06 internal marker reporter; actives raise or lower the signal. In a few lines: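 Fluorescence-labelled RT-PCR products from cis-promoter reporter units, cut with HpaI and resolved by capillary electrophoresis, give the signal. Cells are human HepG2, dosed for 24 h. Serves as background control, fitted relative to DMSO.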

Experiment [6] has as its target Hypoxia-inducible factor 1-alpha (Homo sapiens) (UniProt Q16665). As to the kind of experiment: ATG_HIF1a_CIS: Attagene CIS-FACTORIAL HepG2 Assay for human Hypoxia Inducible Factor 1 (HIF1A) (AID 2282951). Conditions: HepG2 Attagene cis-factorial HIF1a reporter transcription; actives raise or lower the signal. In a few lines:
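Measures endogenous transcription-factor activity through cis-regulated reporter mRNA in HepG2. Cells dosed 24 h; transcripts quantified by RT-PCR with 6-FAM-labelled products separated by capillary electrophoresis; DMSO serves as negative control.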

In experiment [7] the target is Hepatocyte nuclear factor 6 (Homo sapiens) (UniProt Q9UBC0). The experiment in a line: ATG_HNF6_CIS: Attagene CIS-FACTORIAL HepG2 Assay for human Hepatocyte Nuclear Factor 6 (HNF6) (AID 2282952). Conditions: HepG2 Attagene cis-factorial HNF6 reporter transcription; actives raise or lower the signal. The procedure, abridged: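 Twenty-four-hour chemical treatment of reporter-transfected HepG2 cells precedes RNA isolation, DNase-treated reverse transcription and PCR of reporter sequences. Labelled fragments are sized by capillary electrophoresis and fitted bidirectionally versus DMSO.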

Experiment [8] deals with Heat shock factor protein 1 (Homo sapiens) (UniProt Q00613). The experiment in a line: ATG_HSE_CIS: Attagene CIS-FACTORIAL HepG2 Assay for human Heat Shock Transcription Factor 1 (HSE) (AID 2282953). Conditions: HepG2 HSE cis-reporter, Attagene RNA transcription; actives raise or lower the signal. In a few lines:
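After a 24 h incubation with test chemical, transfected HepG2 cells were harvested for RNA; reporter transcripts were measured by RT-PCR and capillary electrophoresis. Values reflect gain or loss of signal relative to DMSO.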

Experiment [9] is described as follows: ATG_MRE_CIS: Attagene CIS-FACTORIAL HepG2 Assay for human Metal Responsive Element (MRE) (AID 2282954). The conditions noted are these: HepG2 MRE cis-reporter transcription, Attagene multiplex; actives raise or lower the signal. In a few lines:
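Cells were transfected with cis-promoter reporter transcription units, then dosed for 24 h. RNA was reverse-transcribed, amplified, fluorescently labelled and resolved by capillary electrophoresis, and activity was fitted in both directions relative to DMSO.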

The nature of experiment [10]: ATG_PBREM_CIS: Attagene CIS-FACTORIAL HepG2 Assay for human Phenobarbital-responsive Enhancer Module (PBREM) (AID 2282955). The conditions noted are these: HepG2 PBREM cis-reporter, Attagene multiplexed transcription; actives raise or lower the signal. The procedure, abridged:
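Fluorescence of labelled reporter cDNA fragments, resolved by capillary electrophoresis, gives mRNA induction in transfected HepG2 cells treated for 24 h; DMSO serves as negative control and baseline.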

The target of experiment [11] is Paired box protein Pax-6 (Homo sapiens) (UniProt P26367). The experiment in a line: ATG_Pax6_CIS: Attagene CIS-FACTORIAL HepG2 Assay for human Paired Box 6 (PAX6) (AID 2282956). The conditions noted are these: HepG2 CIS-FACTORIAL PAX6 reporter transcription, RNA readout; actives raise or lower the signal. In a few lines:
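Fluorescent RT-PCR products separated by capillary electrophoresis report PAX6-linked promoter mRNA in HepG2 cells 24 h post-dose. Curves fitted bidirectionally, DMSO as negative control.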

A short description of experiment [12]: ATG_PXRE_CIS: Attagene CIS-FACTORIAL HepG2 Assay for human Pregnane X Receptor Element (PXRE) (AID 2282957). Conditions: HepG2 Attagene CIS-FACTORIAL PXRE reporter, mRNA; actives raise or lower the signal. In a few lines: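 Bidirectional activity, baselined to DMSO, derived from reporter mRNA fluorescence (RT-PCR plus capillary electrophoresis) in HepG2 cells bearing cis-promoter reporter units, 24 h exposure.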

Experiment [13] is described as follows: ATG_PPRE_CIS: Attagene CIS-FACTORIAL HepG2 Assay for human Peroxisome Proliferator-activated Response Element (PPRE) (AID 2282958). Conditions: HepG2 PPRE cis-element reporter, Attagene transcription factor profiling; actives raise or lower the signal. The procedure, abridged: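 Cells are first transfected transiently with the multiplexed reporter library, then dosed for 24 h. Total RNA is reverse-transcribed, amplified, fluorescently end-labeled and HpaI-cut before capillary electrophoresis; activity is fitted bidirectionally against DMSO controls.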

Experiment [14] in a line: ATG_Sox_CIS: Attagene CIS-FACTORIAL HepG2 Assay for human SRY-box transcription factor (SOX) (AID 2282960). Conditions: HepG2 Attagene cis-factorial SOX reporter, mRNA; actives raise or lower the signal. In a few lines:
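Transient MRTU transfection of HepG2; 24 h compound incubation; TriZol RNA, oligo(dT) RT, PCR, 6-FAM primer extension, HpaI cut, CE. Bidirectional fit, DMSO = baseline.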

Experiment [15] addresses Transcription factor Sp1 (Homo sapiens) (UniProt P08047). The experiment in a line: ATG_Sp1_CIS: Attagene CIS-FACTORIAL HepG2 Assay for human Specificity Protein 1 (Sp1) (AID 2282961). Conditions: HepG2 Sp1 cis-reporter transcription, actives raise or lower the signal. The procedure, abridged: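 Endogenous Sp1 activity was gauged in human liver HepG2 cells bearing transfected reporter units under a cis-regulating promoter. After 24 h dosing, reporter mRNA was quantified by RT-PCR with capillary electrophoresis, and activity fitted bidirectionally versus DMSO.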

Experiment [16] is described as follows: ATG_SREBP_CIS: Attagene CIS-FACTORIAL HepG2 Assay for human Sterol Regulatory Element Binding (SREBP) (AID 2282962). The conditions noted are these: HepG2 Attagene cis-factorial SREBP reporter, mRNA; actives raise or lower the signal. The procedure, abridged: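 Endogenous factor activity is measured in HepG2 through multiplexed reporter units under cis-element control. Following a 24 h incubation, reporter transcripts are reverse-transcribed, PCR-amplified and sized by capillary electrophoresis; activity is fitted in both directions relative to DMSO.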

Experiment [17] has as its target Signal transducer and activator of transcription 3 (Homo sapiens) (UniProt P40763). As to the kind of experiment: ATG_STAT3_CIS: Attagene CIS-FACTORIAL HepG2 Assay for human Signal Transducer and Activator of Transcription 3 (STAT3) (AID 2282963). The conditions noted are these: HepG2, Attagene cis-factorial STAT3 reporter transcription; actives raise or lower the signal. In a few lines: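 HepG2, MRTU-transfected, 24 h dosing. RNA → RT → PCR → FAM label → HpaI → CE. Bidirectional fit vs DMSO.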

Experiment [18] in a line: ATG_TCF_b_cat_CIS: Attagene CIS-FACTORIAL HepG2 Assay for human T-Cell-Factor with beta-catenin (TCF/b-cat) (AID 2282965). Conditions: HepG2 TCF/beta-catenin cis-reporter transcription, actives raise or lower the signal. In a few lines: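 Using capillary electrophoresis as the read-out, labelled reporter cDNA fragments from transiently transfected HepG2 were sized and quantified. Exposure lasted 24 hours; activity in either direction was referenced to DMSO.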

Experiment [19] in a line: ATG_RORE_CIS: Attagene CIS-FACTORIAL HepG2 Assay for human RAR-related Orphan Receptor Element (RORE) (AID 2282959). Conditions: HepG2 Attagene cis-factorial RORE reporter, mRNA; actives raise or lower the signal. The procedure, abridged:
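Cells were HepG2 carrying transfected cis-regulated reporter constructs, dosed for 24 hours. Total RNA was reverse-transcribed and reporter cDNA amplified, fluorescently labeled and sized by capillary electrophoresis. Activity was fitted bidirectionally relative to DMSO.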

Experiment [20] is described as follows: ATG_TA_CIS: Attagene CIS-FACTORIAL HepG2 Assay for human TA Basal Promoter (AID 2282964). The conditions noted are these: HepG2 Attagene CIS-factorial TA basal promoter reporter; actives raise or lower the signal. The procedure, abridged: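 Multiplexed mRNA reporter assay, HepG2, 24 h. Reporter cDNA amplified, 6-FAM primer-extended, HpaI-cut, CE-sized; DMSO = negative control and baseline.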

Bile acid receptor (Homo sapiens), sequence (Q96RI1 whole entry, looked up): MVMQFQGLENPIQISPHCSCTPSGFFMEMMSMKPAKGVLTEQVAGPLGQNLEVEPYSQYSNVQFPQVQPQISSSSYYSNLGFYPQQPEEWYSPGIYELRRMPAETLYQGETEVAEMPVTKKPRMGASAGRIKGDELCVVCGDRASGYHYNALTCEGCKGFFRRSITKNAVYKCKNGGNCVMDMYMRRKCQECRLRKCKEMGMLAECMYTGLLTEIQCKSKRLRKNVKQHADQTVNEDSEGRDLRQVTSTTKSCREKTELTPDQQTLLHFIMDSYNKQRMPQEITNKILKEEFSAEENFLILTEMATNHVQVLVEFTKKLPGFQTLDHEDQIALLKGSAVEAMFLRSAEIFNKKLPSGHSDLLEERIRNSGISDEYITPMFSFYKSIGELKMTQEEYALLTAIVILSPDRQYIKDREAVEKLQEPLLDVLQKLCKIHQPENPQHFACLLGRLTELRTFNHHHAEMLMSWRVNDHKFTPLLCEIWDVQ
Transcription factor Sp1 (Homo sapiens), sequence (P08047 whole entry, looked up): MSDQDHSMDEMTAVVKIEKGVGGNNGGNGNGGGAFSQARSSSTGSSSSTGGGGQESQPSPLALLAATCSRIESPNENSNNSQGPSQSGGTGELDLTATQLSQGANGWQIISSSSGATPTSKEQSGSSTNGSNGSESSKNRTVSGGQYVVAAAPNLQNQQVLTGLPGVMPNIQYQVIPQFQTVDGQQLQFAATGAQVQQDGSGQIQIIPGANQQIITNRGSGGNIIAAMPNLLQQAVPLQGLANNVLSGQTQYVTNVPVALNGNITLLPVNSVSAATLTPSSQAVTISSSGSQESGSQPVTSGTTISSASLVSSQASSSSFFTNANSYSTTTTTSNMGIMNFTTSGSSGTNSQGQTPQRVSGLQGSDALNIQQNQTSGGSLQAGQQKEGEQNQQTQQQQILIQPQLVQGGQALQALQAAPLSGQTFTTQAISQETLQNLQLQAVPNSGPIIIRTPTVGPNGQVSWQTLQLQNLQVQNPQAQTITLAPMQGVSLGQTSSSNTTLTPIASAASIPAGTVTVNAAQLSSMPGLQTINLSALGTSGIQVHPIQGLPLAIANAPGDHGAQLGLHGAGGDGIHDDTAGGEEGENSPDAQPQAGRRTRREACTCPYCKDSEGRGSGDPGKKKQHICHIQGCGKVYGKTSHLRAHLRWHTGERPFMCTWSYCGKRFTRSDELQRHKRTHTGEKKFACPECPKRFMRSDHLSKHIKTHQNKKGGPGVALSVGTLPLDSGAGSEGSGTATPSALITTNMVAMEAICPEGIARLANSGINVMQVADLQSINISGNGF
Heat shock factor protein 1 (Homo sapiens), sequence (Q00613 whole entry, looked up): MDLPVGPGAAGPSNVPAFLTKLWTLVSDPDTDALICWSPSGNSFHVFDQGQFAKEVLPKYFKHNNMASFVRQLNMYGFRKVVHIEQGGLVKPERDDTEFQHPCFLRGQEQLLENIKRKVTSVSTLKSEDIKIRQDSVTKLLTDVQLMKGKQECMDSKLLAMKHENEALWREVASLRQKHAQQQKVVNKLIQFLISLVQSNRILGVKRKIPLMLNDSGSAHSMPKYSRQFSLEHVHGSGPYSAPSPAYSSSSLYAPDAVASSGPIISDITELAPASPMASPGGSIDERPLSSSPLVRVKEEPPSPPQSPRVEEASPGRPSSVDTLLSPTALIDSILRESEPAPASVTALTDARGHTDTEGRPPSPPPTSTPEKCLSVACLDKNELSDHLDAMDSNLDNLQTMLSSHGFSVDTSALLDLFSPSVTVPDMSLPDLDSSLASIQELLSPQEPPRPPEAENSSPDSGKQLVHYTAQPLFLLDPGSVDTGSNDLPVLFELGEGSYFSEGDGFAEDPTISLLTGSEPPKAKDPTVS
Paired box protein Pax-6 (Homo sapiens), sequence (P26367 whole entry, looked up): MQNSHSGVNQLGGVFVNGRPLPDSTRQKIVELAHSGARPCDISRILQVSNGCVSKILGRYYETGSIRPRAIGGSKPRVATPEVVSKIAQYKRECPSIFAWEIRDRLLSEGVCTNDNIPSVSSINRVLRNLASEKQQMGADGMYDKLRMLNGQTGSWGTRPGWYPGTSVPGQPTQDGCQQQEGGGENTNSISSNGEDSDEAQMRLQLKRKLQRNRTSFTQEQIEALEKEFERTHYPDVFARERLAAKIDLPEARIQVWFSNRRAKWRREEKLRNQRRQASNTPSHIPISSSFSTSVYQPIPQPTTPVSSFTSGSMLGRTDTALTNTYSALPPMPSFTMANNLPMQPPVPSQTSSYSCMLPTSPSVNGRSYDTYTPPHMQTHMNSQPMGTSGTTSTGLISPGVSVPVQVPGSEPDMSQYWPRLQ
Signal transducer and activator of transcription 3 (Homo sapiens), sequence (P40763 whole entry, looked up): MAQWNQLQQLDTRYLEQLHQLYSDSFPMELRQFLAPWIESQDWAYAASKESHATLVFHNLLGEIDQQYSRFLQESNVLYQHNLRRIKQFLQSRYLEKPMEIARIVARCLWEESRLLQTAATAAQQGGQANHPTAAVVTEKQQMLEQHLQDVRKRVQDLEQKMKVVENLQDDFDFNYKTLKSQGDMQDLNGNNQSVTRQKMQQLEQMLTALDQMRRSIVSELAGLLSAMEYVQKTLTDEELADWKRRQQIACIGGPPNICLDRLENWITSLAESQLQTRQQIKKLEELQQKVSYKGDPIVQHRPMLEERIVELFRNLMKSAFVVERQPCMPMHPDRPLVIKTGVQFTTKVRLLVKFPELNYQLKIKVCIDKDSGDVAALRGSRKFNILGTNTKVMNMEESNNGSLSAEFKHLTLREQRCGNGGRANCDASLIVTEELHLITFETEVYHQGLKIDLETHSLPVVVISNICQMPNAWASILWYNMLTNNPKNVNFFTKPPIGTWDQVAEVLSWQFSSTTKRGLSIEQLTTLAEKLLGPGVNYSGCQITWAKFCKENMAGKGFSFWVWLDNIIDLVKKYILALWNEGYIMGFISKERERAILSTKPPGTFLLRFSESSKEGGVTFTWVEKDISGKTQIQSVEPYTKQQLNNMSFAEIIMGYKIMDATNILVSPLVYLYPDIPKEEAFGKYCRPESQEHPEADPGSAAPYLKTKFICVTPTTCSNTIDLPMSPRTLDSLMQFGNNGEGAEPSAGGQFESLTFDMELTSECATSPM
Hypoxia-inducible factor 1-alpha (Homo sapiens), sequence (Q16665 whole entry, looked up): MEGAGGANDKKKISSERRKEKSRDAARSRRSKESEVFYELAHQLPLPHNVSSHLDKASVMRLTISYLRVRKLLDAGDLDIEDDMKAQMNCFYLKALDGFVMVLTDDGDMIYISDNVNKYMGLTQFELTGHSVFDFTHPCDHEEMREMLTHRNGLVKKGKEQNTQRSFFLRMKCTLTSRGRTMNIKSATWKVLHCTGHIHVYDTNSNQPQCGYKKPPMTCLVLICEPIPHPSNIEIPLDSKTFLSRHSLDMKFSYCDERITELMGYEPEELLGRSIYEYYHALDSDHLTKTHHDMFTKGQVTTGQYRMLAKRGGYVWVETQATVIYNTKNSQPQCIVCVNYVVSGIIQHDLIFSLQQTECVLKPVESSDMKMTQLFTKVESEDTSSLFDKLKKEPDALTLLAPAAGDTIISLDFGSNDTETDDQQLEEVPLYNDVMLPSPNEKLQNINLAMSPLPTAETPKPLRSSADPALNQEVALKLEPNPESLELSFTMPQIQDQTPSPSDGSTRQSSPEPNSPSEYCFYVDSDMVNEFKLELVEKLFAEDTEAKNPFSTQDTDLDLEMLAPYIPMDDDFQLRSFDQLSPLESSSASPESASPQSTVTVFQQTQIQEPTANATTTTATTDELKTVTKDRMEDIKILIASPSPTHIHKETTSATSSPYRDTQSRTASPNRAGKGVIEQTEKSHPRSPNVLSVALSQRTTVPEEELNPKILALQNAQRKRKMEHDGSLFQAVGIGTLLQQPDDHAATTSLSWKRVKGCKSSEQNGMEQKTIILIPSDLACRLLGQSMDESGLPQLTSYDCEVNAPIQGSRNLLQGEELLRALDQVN
Hepatocyte nuclear factor 6 (Homo sapiens), sequence (Q9UBC0 whole entry, looked up, the tested form may be a part): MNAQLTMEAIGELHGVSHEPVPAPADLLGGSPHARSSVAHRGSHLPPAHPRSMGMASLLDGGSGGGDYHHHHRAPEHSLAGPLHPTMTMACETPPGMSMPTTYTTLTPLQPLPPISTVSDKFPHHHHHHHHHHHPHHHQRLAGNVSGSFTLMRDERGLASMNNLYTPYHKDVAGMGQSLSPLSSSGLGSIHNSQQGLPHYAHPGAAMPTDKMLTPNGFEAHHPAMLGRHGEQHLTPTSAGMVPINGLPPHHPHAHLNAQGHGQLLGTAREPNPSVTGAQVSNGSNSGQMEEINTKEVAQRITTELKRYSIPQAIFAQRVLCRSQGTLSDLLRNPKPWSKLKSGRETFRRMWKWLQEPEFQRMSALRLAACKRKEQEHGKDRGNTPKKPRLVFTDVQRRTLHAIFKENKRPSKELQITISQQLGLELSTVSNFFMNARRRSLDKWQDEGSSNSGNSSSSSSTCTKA

Take `CCCOC(=O)c1cc(O)c(O)c(O)c1`: the outcome in experiment [1], in experiment [2], in experiment [3], in experiment [4], in experiment [5] and in [7] was inactive. The compound was called inactive in experiment [8], in [9], in experiment [10], in [11], in experiment [12] and in [14]. Moreover, the call in [15], in [16] and in experiment [17] was inactive. Also, the AC50 (in general, the concentration giving half of the maximal activity seen) in experiment [6] is 65.1 µM (active); in experiment [13] it was 21 µM (active).

For `Cc1oc2c(NC(=O)c3c(Cl)cccc3Cl)cccc2c1C(C)(C)O`, the AC50 in experiment [1] was 158 µM (active); in [3] it was 26.8 µM (active); in [8], 177 µM (active); in experiment [9] it was 129 µM (active); in experiment [10], 6.18 µM (active); in [11], 85.7 µM (active). Further, the concentration at half-maximal activity (AC50) in [12] was 0.116 µM (active); in experiment [13], 71.8 µM (active); in experiment [16], 6.28 µM (active); in [18], 25.4 µM (active). Moreover, the compound was classed as inactive in experiment [2], in experiment [4], in experiment [5], in [7], in [14] and in [15]. Moreover, the call in experiment [17] was inactive.

On to `CCN(CC)C(=O)c1cc(S(=O)(=O)Cc2ccccc2)c(N2CCC(c3ccccc3)CC2)cc1N(CC)CCN(C)C`, for which the call in experiment [1], in experiment [2], in experiment [3], in experiment [4], in experiment [5] and in [7] was inactive. Besides, the call in experiment [8], in experiment [10], in [11], in experiment [13], in [14] and in experiment [15] was inactive. In addition, the compound was called inactive in [17] and in experiment [18]. Moreover, the AC50 in experiment [9] is 3.7 µM (active); in experiment [12], 0.126 µM (active); in experiment [16], 0.926 µM (active).

On to `Cc1cc(F)ccc1-c1cc(N2CC[C@@H](O)[C@H]2CO)ncc1N(C)C(=O)C(C)(C)c1cc(C(F)(F)F)cc(C(F)(F)F)c1`, for which the outcome in experiment [1], in [2], in [3], in experiment [4], in [5] and in experiment [7] was inactive. Also, the compound was called inactive in experiment [8], in experiment [9], in [10], in [11], in experiment [13] and in experiment [19]. Besides, the outcome in experiment [14], in experiment [15], in experiment [16], in [17] and in experiment [18] was inactive. The AC50 in experiment [12] is 0.35 µM (active).

Take `CCCC(=O)OCCC(C)C`: the result in [1], in [2], in experiment [3], in experiment [4], in [5] and in experiment [6] was inactive. The compound was called inactive in [7], in [8], in [9], in [11], in experiment [12] and in [13]. Also, the compound was called inactive in experiment [19], in experiment [14], in [15], in experiment [16], in [17] and in experiment [18].

In the case of `CCO[Si](CCCNC(N)=O)(OCC)OCC`, the call in [1], in [2], in experiment [3], in experiment [4], in experiment [5] and in experiment [7] was inactive. Besides, the compound was classed as inactive in experiment [8], in [9], in [10], in experiment [11], in [12] and in experiment [13]. In addition, the result in [14], in experiment [15], in experiment [16], in experiment [17], in [20] and in experiment [18] was inactive. The AC50 in [6] was 6.4 µM (active).
